# Results: PubChem BioAssay (NCATS)
# “And” between values parts separate entries of the source, which are not always exact repeats. Identical values can stand only once. Results filed as inconclusive are left out. A number with no mark means an inactive call. The source made the active and inactive calls. Calls follow the shape of the dose curve; as a rule, active = well fitted inhibition curve with a large enough effect; inconclusive = small, poorly fitted or top-dose-only effect; inactive = flat fitted curve, though single readings scatter.
# Tested on: KB-3-1
# Experiment: Cytotoxic Profiling of Annotated Libraries Using Quantitative High-Throughput Screening (AID 1296008); also: nearly all actives have a fitted effect of over 60% in size
# Settings: Five cell lines viability, CellTiter-Glo ATP luminescence, 48-72 h; max response: active compounds read low
# Source text: Cell-based phenotypic screening is a commonly used approach to discover biological pathways, novel drug targets, chemical probes and high-quality hit-to-lead molecules. Many hits identified from high-throughput screening campaign are ruled out through a series of follow-up potency, selectivity/specificity, and cytotoxicity assays. Prioritization of molecules with little or no cytotoxicity for a more in-depth downstream evaluation influence the future direction of projects, so cytotoxicity profiling of the screening libraries at early stage is essential for increasing the likelihood of candidate success. […] For the annotated library, we also examined the primary targets and mechanistic pathways regularly associated with cell death. To our knowledge, this is the first study to use high-throughput screening to profile large libraries for cytotoxicity assessment in both normal and cancer cell lines. In summary, the results generated here constitutes a valuable resource for the scientific community and provides insight on identifying cytotoxic compounds with particular mechanisms of action, and prioritizing compounds with suitable cytotoxicity profile for further evaluation.
# A pintool (Kalypsys) was used to transfer 23 nL of compound solution to the 1536-well assay plates. After 48 or 72 hr incubation at 37 degree Celsius, 5% CO2 and 95% humidity, 2.5 uL of CellTiter-Glo (Promega) was dispensed into each well using a dispenser (Aspect Automation, St. Paul, MN) with solenoid valves (Lee Valves, Westbrook CT). Plates were left at room temperature for 10 min before imaging the ATP-coupled luminescence using a ViewLux microplate imager (PerkinElmer, Waltham, MA).
# % is scaled to controls: 0 for no effect and ±100 for the full control effect; potency is read from the fitted curve at half-maximal effect.
Compound,max response,Potency,outcome
OC(c1ccccc1)(c1ccccc1)C1CN2CCC1CC2 (stereo not given),-22.3%,,
CC(=O)O[C@H]1C[C@H](O[C@H]2[C@@H](O)C[C@H](O[C@H]3[C@@H](O)C[C@H](OC4CC[C@@]5(C)[C@H](CC[C@@H]6[C@@H]5CC[C@]5(C)[C@@H](C7=CC(=O)OC7)CC[C@]65O)C4)O[C@@H]3C)O[C@@H]2C)O[C@H](C)[C@H]1O[C@@H]1O[C@H](CO)[C@@H](O)[C@H](O)[C@H]1O (stereo not given in full),,206 nM (active),
[Cl-].[Cl-].[Hg+2],-9.23%,,
O=CC=O,-15.6%,,
CC1=C2C[C@H]3[C@@H](CC=C4C[C@@H](O)CC[C@@]43C)[C@@H]2CC[C@]12O[C@@H]1C[C@H](C)CN[C@H]1[C@H]2C,1.29%,,
CN1C(=O)c2ccccc2NC(=O)C1Cc1ccccc1 (stereo not given),3.82%,,
C[C@]12CC[C@H](OS(=O)(=O)O)CC1=CC[C@@H]1[C@@H]2CC[C@]2(C)C(=O)CC[C@@H]12,5.94%,,
CCNC(C)Cc1cccc(C(F)(F)F)c1 (stereo not given),20.4%,,
CCC(C)(C#N)O[C@@H]1O[C@H](CO)[C@@H](O)[C@H](O)[C@H]1O (stereo not given in full),,,inactive
CC(=O)OC1CN2CCC1CC2 (stereo not given),4.86%,,
C=CCN1CC[C@]23c4c5ccc(O)c4O[C@H]2[C@@H](O)C=C[C@H]3[C@H]1C5,10.7%,,
CC1(C)[C@H](C=C(Cl)Cl)[C@H]1C(=O)OCc1c(F)c(F)cc(F)c1F,-0.195%,,
COc1cc2c(cc1OC)[C@@]13CCN4CC5=CCO[C@H]6CC(=O)N2[C@H]1[C@H]6[C@H]5C[C@H]43,8.18% and 2.14%,,
O=c1[nH]cc(N(CCCl)CCCl)c(=O)[nH]1,-15%,,
C#CC(C)(O)CC (stereo not given),-2.82%,,
CCN1C[C@]2(COC(=O)c3ccccc3N3C(=O)C[C@H](C)C3=O)CC[C@H](OC)[C@@]34[C@@H]5C[C@H]6[C@H](OC)[C@@H]5[C@](O)(C[C@@H]6OC)[C@](O)([C@@H](OC)[C@H]23)[C@@H]14,,,inactive
OC[C@@H](O)[C@H]1O[C@@H]2O[C@H](C(Cl)(Cl)Cl)O[C@@H]2[C@H]1O,3.48%,,
CCC(C)(OC(C)=O)C(=O)O[C@H]1[C@H](OC(C)=O)C[C@@H]2[C@@](C)([C@@H]3C[C@H]4C=CO[C@H]4O3)[C@H](C)C[C@H](OC(C)=O)[C@@]2(COC(C)=O)[C@@]12CO2 (stereo not given in full),8.14%,,
Cc1cccc(NC(=O)N[C@@H]2N=C(c3ccccc3)c3ccccc3N(C)C2=O)c1,9%,,
O=[N+]([O-])c1ccc(F)c([N+](=O)[O-])c1,-19.8%,,

Compound,max response,Potency,outcome
C[C@H]1CCC[C@H](O)CCCCCc2cc(O)cc(O)c2C(=O)O1,2.03%,,
Cc1ccccc1-n1c(C)nc2ccccc2c1=O,-2.74% and -4.4%,,
COc1ccc2c3c1O[C@H]1[C@@H](O)C=C[C@H]4[C@@H](C2)NCC[C@@]341,2.68% and -3.7%,,
CC(C)CCON=O,10.4%,,
C[C@]12CC[C@H]3[C@@H](CCC4=C(Cl)C(=O)CC[C@@]43C)[C@@H]1CC[C@@H]2O,3.69%,,
NCC(O)c1cccc(O)c1 (stereo not given),1.34%,,
CC[N+](C)(CC)CCOC(=O)C(O)(c1ccccc1)c1ccccc1,-0.181%,,
c1ccc(C2(N3CCCC3)CCCCC2)cc1,2%,,
N#CC(OC1OC(COC2OC(CO)C(O)C(O)C2O)C(O)C(O)C1O)c1ccccc1 (stereo not given),9.88%,,
C[C@@H]([C@H](O)c1ccccc1)N(C)C,3.96%,,
CCNC1(c2cccs2)CCCCC1=O (stereo not given),-6.94%,,
S=C(S)N1CCNCC1,7.2%,,
CC(C)(O)[C@@H]1[C@H]2OC(=O)[C@@H]1[C@]1(O)C[C@H]3O[C@]34C(=O)O[C@H]2[C@]14C,0.436% and -3.57%,,
O[C@H]1[C@H]2[C@H](O)CCCN2C[C@H]1O,-14%,,
COC1=CC(=O)O[C@@H](CCc2ccccc2)C1,,,inactive
CO[C@H]1[C@H](O)[C@H](O[C@H]2CC[C@]3(C)C4CC[C@]5(C)[C@H](C6=CC(=O)OC6)CC[C@]5(O)C4CC[C@@H]3C2)O[C@@H](C)[C@@H]1O (stereo not given in full),,89.3 nM (active),
COc1cc(C(=O)O[C@H]2[C@@H]3C=CO[C@@H](O[C@@H]4O[C@H](CO)[C@@H](O)[C@H](O)[C@H]4O)[C@@H]3[C@@]3(CO)O[C@@H]23)ccc1O,,,inactive
COC1C(O)C(OC2CCC3(C=O)C(CCC4C3CCC3(C)C(C5=CC(=O)OC5)CCC43O)C2)OC(C)C1OC1OC(CO)C(O)C(O)C1O (stereo not given),,485 nM (active),
CCCCCCn1c(=O)c(C(=O)Nc2ccc(C(=O)OCCC)cc2)c(O)c2ccccc21,,,inactive
CN1[C@H]2C[C@H](OC(=O)[C@H](CO)c3ccccc3)C[C@@H]1[C@@H](O)C2,1.1%,,
